Experimental data reported in PubChem BioAssay (NCI).
The panel holds about 83,000 compounds, 20% with a hit somewhere; the sample as a whole holds those more often.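 Note: values are percent growth. 100 is the growth of untreated cells, values between 100 and 0 indicate rising inhibition; between -100 and 0 indicates cell death.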 Active and inactive are the calls of the source. The calls were made as follows: active = growth percent below 10; inactive = the rest.

Columns and labels:
Assay in all cases: NCI-60 one-dose screen, 48 h (100 = growth as untreated, 0 = no growth, -100 = all killed)
Settings in all cases: 10 µM unless noted
SR leukemia = test system: SR leukemia
RPMI-8226 leukemia = test system: RPMI-8226 leukemia
OVCAR-8 ovarian = test system: OVCAR-8 ovarian
OVCAR-5 ovarian = test system: OVCAR-5 ovarian
OVCAR-4 ovarian = test system: OVCAR-4 ovarian
SK-OV-3 ovarian = test system: SK-OV-3 ovarian
IGROV1 ovarian = test system: IGROV1 ovarian
OVCAR-3 ovarian = test system: OVCAR-3 ovarian
HS 578T breast = test system: HS 578T breast
NCI/ADR-RES ovarian = test system: NCI/ADR-RES ovarian

Measured: growth

O=C1NC(c2ccc(Cl)c(Cl)c2)=C/C1=C\c1ccccc1
active: OVCAR-4 ovarian -36.6%
inactive: SR leukemia 17.1% | RPMI-8226 leukemia 48.3% | OVCAR-8 ovarian 74.4% | OVCAR-5 ovarian 73.2% | SK-OV-3 ovarian 100% | IGROV1 ovarian 59.2% | OVCAR-3 ovarian 50.8% | HS 578T breast 66.3% | NCI/ADR-RES ovarian 83.7%

NCCn1cc(-c2nc(-c3c[nH]c4ncccc34)cs2)c2cc(F)ccc21
active: SR leukemia -5.68%
inactive: RPMI-8226 leukemia 59.2% | OVCAR-8 ovarian 76.1% | OVCAR-5 ovarian 92.6% | OVCAR-4 ovarian 59.8% | SK-OV-3 ovarian 78.9% | IGROV1 ovarian 47.1% | OVCAR-3 ovarian 85.6% | HS 578T breast 81.9% | NCI/ADR-RES ovarian 86.4%

COc1cc2c(cc1-c1c(C)noc1C)ncc1nc(C3CC3)n([C@H](C)COC(F)F)c12
inactive: SR leukemia 25.5% | RPMI-8226 leukemia 17.8% | OVCAR-8 ovarian 46.3% | OVCAR-5 ovarian 84.2% | OVCAR-4 ovarian 58.7% | IGROV1 ovarian 58.6% | OVCAR-3 ovarian 42% | NCI/ADR-RES ovarian 40.1%
active: SK-OV-3 ovarian 1.36% | HS 578T breast 8.14%

Cc1nn(-c2ccc(Cl)cc2)c(=O)n1CCn1cnc2ccccc21
inactive: SR leukemia 104% | RPMI-8226 leukemia 104% | OVCAR-8 ovarian 112% | OVCAR-5 ovarian 99.9% | OVCAR-4 ovarian 118% | SK-OV-3 ovarian 113% | IGROV1 ovarian 102% | OVCAR-3 ovarian 111% | HS 578T breast 100% | NCI/ADR-RES ovarian 103%

O=C1CN(c2ccccc2)C(=O)C1C(=O)Nc1ccc(Cl)c(Cl)c1 (stereo not given)
inactive: RPMI-8226 leukemia 34.9% [100 µM] | OVCAR-5 ovarian 36.3% [100 µM] | SK-OV-3 ovarian 20.3% [100 µM] | IGROV1 ovarian 20.9% [100 µM] | OVCAR-3 ovarian 39.3% [100 µM] | HS 578T breast 32.8% [100 µM] | NCI/ADR-RES ovarian 21.6% [100 µM]
active: SR leukemia 1.54% [100 µM] | OVCAR-8 ovarian -9.87% [100 µM] | OVCAR-4 ovarian 0.243% [100 µM]

COc1ccccc1-n1cnc(N)c1C(=O)c1cc(OC)c(OC)c(OC)c1
inactive: SR leukemia 30.2% | RPMI-8226 leukemia 30.9% | OVCAR-8 ovarian 61.8% | OVCAR-5 ovarian 79.1% | OVCAR-4 ovarian 65.9% | SK-OV-3 ovarian 48.2% | IGROV1 ovarian 45.5% | NCI/ADR-RES ovarian 55.1%
active: OVCAR-3 ovarian -21.3% | HS 578T breast -12.8%

Cc1ccc(S(=O)(=O)Nc2ccc(-c3cc(-c4cccc(F)c4)c(C#N)c(N)n3)cc2)cc1
inactive: OVCAR-5 ovarian 45.5% | SK-OV-3 ovarian 71.8% | HS 578T breast 31.4% | NCI/ADR-RES ovarian 41%
active: SR leukemia 8.01% | RPMI-8226 leukemia -3.27% | OVCAR-8 ovarian 7.02% | OVCAR-4 ovarian -63.4% | IGROV1 ovarian -66.3% | OVCAR-3 ovarian -79.4%

CC(C)(C)c1cc(-n2c(-c3ccc(Cl)cc3)nc3cc(C(=O)Nc4ccc(Cl)cc4)ccc32)n[nH]1
inactive: SR leukemia 70.3% | RPMI-8226 leukemia 51.1% | OVCAR-8 ovarian 61.6% | OVCAR-5 ovarian 93% | OVCAR-4 ovarian 56.4% | SK-OV-3 ovarian 99.8% | IGROV1 ovarian 40.3% | OVCAR-3 ovarian 45.8% | HS 578T breast 55.8% | NCI/ADR-RES ovarian 40.4%

COc1cc(NC(C)CN(CC(C)C)C(C)C)c2ncccc2c1 (stereo not given)
inactive: SR leukemia 90.2% | RPMI-8226 leukemia 102% | OVCAR-8 ovarian 90.1% | OVCAR-5 ovarian 109% | OVCAR-4 ovarian 40.2% | SK-OV-3 ovarian 101% | IGROV1 ovarian 110% | OVCAR-3 ovarian 92.9% | HS 578T breast 115% | NCI/ADR-RES ovarian 93.3%

O=C(O[C@@H]1Cc2c(O)cc(O)cc2O[C@@H]1c1cc(O)c(O)c(O)c1)c1cc(O)c2c(c1)OCO2
inactive: SR leukemia 72.1% | RPMI-8226 leukemia 99.8% | OVCAR-8 ovarian 103% | OVCAR-5 ovarian 97% | OVCAR-4 ovarian 99.8% | SK-OV-3 ovarian 103% | IGROV1 ovarian 107% | OVCAR-3 ovarian 106% | HS 578T breast 98.1% | NCI/ADR-RES ovarian 97.5%

COc1ccc2c(c1)c(-c1nc(-c3c[nH]c4ncccc34)cs1)cn2CCN
inactive: RPMI-8226 leukemia 52.7% | OVCAR-8 ovarian 70.5% | OVCAR-5 ovarian 88.6% | OVCAR-4 ovarian 57.1% | SK-OV-3 ovarian 60.7% | IGROV1 ovarian 30.4% | OVCAR-3 ovarian 70.5% | HS 578T breast 62.3% | NCI/ADR-RES ovarian 84.1%
active: SR leukemia 0.217%

CC1(C)C(=O)/C(=C\c2cccnc2)C[C@]2(C)[C@H]3CC[C@@H]4[C@@H](C(=O)/C=C/c5ccncc5)CC[C@@]4(C)[C@]3(C)CC[C@@H]12
inactive: OVCAR-8 ovarian 19.5% | OVCAR-5 ovarian 18.1% | OVCAR-4 ovarian 18.9% | SK-OV-3 ovarian 64.2% | HS 578T breast 31.7%
active: SR leukemia 5.46% | RPMI-8226 leukemia -7.22% | IGROV1 ovarian -28.1% | OVCAR-3 ovarian -48.6% | NCI/ADR-RES ovarian -0.549%

C=C(C)[C@@H]1CC[C@]2(C=NCCCNCCCCNCCCN)CC[C@]3(C)[C@H](CC[C@@H]4[C@@]5(C)CCCNC(C)(C)[C@@H]5CC[C@]43C)[C@@H]12
inactive: SR leukemia 21.7% | RPMI-8226 leukemia 107% | OVCAR-8 ovarian 83.8% | OVCAR-5 ovarian 112% | OVCAR-4 ovarian 102% | SK-OV-3 ovarian 95.8% | IGROV1 ovarian 112% | OVCAR-3 ovarian 106% | HS 578T breast 104% | NCI/ADR-RES ovarian 91.8%

CC(=O)O[C@H]1CC[C@]2(C)[C@H]3CC=C4[C@@H]5[C@H](C)[C@@H](C)CC[C@]5(C(=O)NCCNCCNCCN)CC[C@@]4(C)[C@]3(C)CC[C@H]2C1(C)C
active: SR leukemia -5.48%
inactive: RPMI-8226 leukemia 42.3% | OVCAR-8 ovarian 96% | OVCAR-5 ovarian 96.1% | OVCAR-4 ovarian 95.2% | SK-OV-3 ovarian 106% | IGROV1 ovarian 57% | OVCAR-3 ovarian 89.8% | HS 578T breast 95.4% | NCI/ADR-RES ovarian 89.8%

COc1ccc(/C=C2\N=C(c3ccccc3)N(c3cc(OC)c(OC)cc3C(=O)N3N=C(C)CC3=O)C2=O)cc1
inactive: SR leukemia 92.1% | RPMI-8226 leukemia 47.7% | OVCAR-8 ovarian 89.4% | OVCAR-5 ovarian 103% | OVCAR-4 ovarian 101% | SK-OV-3 ovarian 99.3% | IGROV1 ovarian 99.8% | OVCAR-3 ovarian 105% | HS 578T breast 91.7% | NCI/ADR-RES ovarian 78.6%

C/C(=N\Nc1cc(C)c2cc(C)ccc2n1)c1ccccn1
active: SR leukemia 0.29% | RPMI-8226 leukemia -33.4% | OVCAR-8 ovarian -60% | OVCAR-5 ovarian -33.3% | OVCAR-4 ovarian -83.1% | IGROV1 ovarian -35.9% | OVCAR-3 ovarian -40.6% | NCI/ADR-RES ovarian 1.12%
inactive: SK-OV-3 ovarian 25.4% | HS 578T breast 45.9%

Cc1nnc2nc(N)[nH]n2c1=O
inactive: SR leukemia 78.9% | RPMI-8226 leukemia 106% | OVCAR-8 ovarian 98.8% | OVCAR-5 ovarian 117% | OVCAR-4 ovarian 99.4% | SK-OV-3 ovarian 112% | IGROV1 ovarian 103% | OVCAR-3 ovarian 104% | HS 578T breast 112% | NCI/ADR-RES ovarian 99.7%

C[C@H]1[C@H]2C3=CC[C@@H]4[C@@]5(C)C/C(=C/c6ccco6)C(=O)C(C)(C)[C@@H]5CC[C@@]4(C)[C@]3(C)CC[C@@]2(C(=O)N2CCOCC2)CC[C@@H]1C
inactive: SR leukemia 29.4% | RPMI-8226 leukemia 40.4% | OVCAR-8 ovarian 54.7% | OVCAR-5 ovarian 96.6% | OVCAR-4 ovarian 50.1% | SK-OV-3 ovarian 107% | IGROV1 ovarian 56.5% | OVCAR-3 ovarian 55.6% | HS 578T breast 77.9% | NCI/ADR-RES ovarian 83.1%

CC1(C)[C@@H](O)CC[C@]2(C)[C@H]3CC[C@@H]4[C@H]5[C@H](C(=O)/C=C/c6ccc(C(F)(F)F)cc6)CC[C@]5(CO)CC[C@@]4(C)[C@]3(C)CC[C@@H]12
inactive: SR leukemia 17.8% | RPMI-8226 leukemia 28.2% | OVCAR-8 ovarian 55.7% | OVCAR-5 ovarian 109% | OVCAR-4 ovarian 38.4% | SK-OV-3 ovarian 98.6% | IGROV1 ovarian 61.5% | OVCAR-3 ovarian 51.8% | HS 578T breast 59.6% | NCI/ADR-RES ovarian 70.5%

COC(=O)C(N)CSC(c1ccccc1)(c1ccccc1)c1ccccc1 (stereo not given)
inactive: RPMI-8226 leukemia 30.9% | OVCAR-8 ovarian 36.8% | OVCAR-5 ovarian 33.3% | OVCAR-4 ovarian 79.8% | SK-OV-3 ovarian 19.4% | IGROV1 ovarian 28.6% | OVCAR-3 ovarian 20.7% | HS 578T breast 21.5% | NCI/ADR-RES ovarian 68.4%
active: SR leukemia 7.6%

CN(C)c1ccc(N=C2C=CC(=O)C=C2)cc1
inactive: SR leukemia 25.9% | RPMI-8226 leukemia 61.1% | OVCAR-8 ovarian 81.7% | OVCAR-5 ovarian 120% | OVCAR-4 ovarian 70.4% | SK-OV-3 ovarian 99.7% | IGROV1 ovarian 96.5% | HS 578T breast 72.5% | NCI/ADR-RES ovarian 90.8%
active: OVCAR-3 ovarian -14.8%

C=C(C)[C@@H]1CC[C@]2(C)[C@H](CC[C@@H]3[C@H]4[C@H]5OC[C@@]4(CCC5(C)C)CC[C@]32C)[C@@]1(C)CCCN
active: SR leukemia -0.922% | RPMI-8226 leukemia 1.46%
inactive: OVCAR-8 ovarian 57.8% | OVCAR-5 ovarian 50.6% | OVCAR-4 ovarian 70.2% | SK-OV-3 ovarian 104% | IGROV1 ovarian 54.3% | OVCAR-3 ovarian 76.6% | HS 578T breast 109% | NCI/ADR-RES ovarian 73.8%

Clc1ccccc1-c1nc(Nc2nc3ccccc3s2)nc(C(Cl)(Cl)Cl)n1
active: OVCAR-3 ovarian 4.03%
inactive: SR leukemia 79.6% | RPMI-8226 leukemia 10.1% | OVCAR-8 ovarian 68.6% | OVCAR-5 ovarian 74.3% | OVCAR-4 ovarian 64.6% | SK-OV-3 ovarian 56.8% | IGROV1 ovarian 54.3% | HS 578T breast 70% | NCI/ADR-RES ovarian 50.6%

Nc1nc2c(c(=O)[nH]1)C(c1ccc3c(c1)OCO3)C=C(C(=O)O)N2 (stereo not given)
inactive: SR leukemia 103% | RPMI-8226 leukemia 129% | OVCAR-8 ovarian 106% | OVCAR-5 ovarian 114% | OVCAR-4 ovarian 103% | SK-OV-3 ovarian 118% | IGROV1 ovarian 111% | OVCAR-3 ovarian 123% | HS 578T breast 106% | NCI/ADR-RES ovarian 109%

NC1=NN(c2ccccc2)C(=O)/C1=C/c1ccc(Cl)cc1
inactive: SR leukemia 94.2% | RPMI-8226 leukemia 94.8% | OVCAR-8 ovarian 99% | OVCAR-5 ovarian 98.1% | OVCAR-4 ovarian 109% | SK-OV-3 ovarian 96.3% | IGROV1 ovarian 99.4% | OVCAR-3 ovarian 108% | HS 578T breast 106% | NCI/ADR-RES ovarian 103%
